This is part of a sample that, as a whole, favours compounds with a hit. Of some 83,000 tested, about 20% had one in any assay.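 In brief: 96-well plates, 48 h treatment, single concentration, percent growth endpoint.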 The source made the active and inactive calls. Rule for the calls: active = growth percent below 10; inactive = the rest.
What was measured:
Assay in all cases: NCI-60 one-dose screen, 48 h (100 = growth as untreated, 0 = no growth, -100 = all killed)
Details in all cases: 10 µM unless noted
T-47D breast = test system: T-47D breast
BT-549 breast = test system: BT-549 breast
MDA-MB-435 melanoma = test system: MDA-MB-435 melanoma
SW-620 colon = test system: SW-620 colon
MCF7 breast = test system: MCF7 breast
HCT-116 colon = test system: HCT-116 colon
KM12 colon = test system: KM12 colon
HCC-2998 colon = test system: HCC-2998 colon

Measured: growth

CCn1c(=S)[nH]c2c(=O)n(C)c(=O)n(C)c21
inactive: T-47D breast 104% | BT-549 breast 92.6% | MDA-MB-435 melanoma 103% | SW-620 colon 112% | MCF7 breast 102% | HCT-116 colon 93.1% | KM12 colon 111%

O=[N+]([O-])/C(=C/C=C/c1ccccc1)c1ccccc1
inactive: T-47D breast 46.4% | BT-549 breast 103% | MDA-MB-435 melanoma 70.6% | MCF7 breast 23.5% | KM12 colon 38.8%
active: SW-620 colon 5.75% | HCT-116 colon -5.29%

Cc1nc(-c2ccccc2)cc2c(O)c(C(=O)NN)[nH]c(=O)c12
inactive: T-47D breast 92.4% | BT-549 breast 193% | MDA-MB-435 melanoma 109% | SW-620 colon 97.5% | MCF7 breast 77.8% | HCT-116 colon 110% | KM12 colon 115%

COC(=O)c1cc(-c2ccc(S(C)(=O)=O)cc2)[nH]c1N/N=C/c1c(Cl)cccc1Cl
active: MDA-MB-435 melanoma -69.7% | MCF7 breast -5.62%
inactive: T-47D breast 31.2% | BT-549 breast 70.7% | SW-620 colon 15% | HCT-116 colon 11.4% | KM12 colon 20.6%

O=C(N/N=C/c1ccc(F)cc1)c1ccc(C(F)(F)F)nc1Nc1cccc(C(F)(F)F)c1
inactive: MDA-MB-435 melanoma 24.8% | HCT-116 colon 10.1%
active: T-47D breast -3.3% | BT-549 breast 1.7% | SW-620 colon 5.48% | MCF7 breast -18.6% | KM12 colon -4.29%

Cc1cccnc1NC(=S)Nc1ncccc1C
inactive: T-47D breast 99.7% | BT-549 breast 96.1% | MDA-MB-435 melanoma 83.9% | SW-620 colon 111% | MCF7 breast 82.9% | HCT-116 colon 101% | KM12 colon 107%

Cc1cc(Cl)ccc1Nc1nc(C(F)(F)F)ccc1C(=O)N/N=C/c1ccc([N+](=O)[O-])cc1
active: T-47D breast -1.52% | BT-549 breast 6.01% | MDA-MB-435 melanoma 6.79% | MCF7 breast -47.7% | HCT-116 colon 6.32% | KM12 colon -20.6%
inactive: SW-620 colon 93.4%

COC(=O)c1c2c(c(C)[n+]([O-])c1C)C(=O)C=C(NCc1ccc(OC)cc1)C2=O
active: T-47D breast -31% | BT-549 breast -88.8% | MDA-MB-435 melanoma -91.6% | SW-620 colon 0.249% | MCF7 breast -55.1% | HCT-116 colon -11.6% | KM12 colon -3.93%

CC(C)n1cnc2c(=S)nc[nH]c21
inactive: T-47D breast 101% | BT-549 breast 112% | MDA-MB-435 melanoma 94.9% | SW-620 colon 103% | MCF7 breast 106% | HCT-116 colon 106% | KM12 colon 102%

COc1ccc2c3c([nH]c2c1)C(=O)c1nc(C)ccc1C3=O
active: MDA-MB-435 melanoma -76.2%
inactive: T-47D breast 48.5% | BT-549 breast 71.7% | SW-620 colon 42.8% | MCF7 breast 41% | HCT-116 colon 30.3% | KM12 colon 36.6%

C=CCc1c2c(c(OC)c3ccoc13)C(=O)/C(=C/c1ccccc1OC)O2
inactive: T-47D breast 59.8% | BT-549 breast 46.1% | MDA-MB-435 melanoma 47.8% | SW-620 colon 47.2% | MCF7 breast 32.6% | HCT-116 colon 21.4% | KM12 colon 46.8%

CO[C@H]1/C=C(/C)CCC[C@H](C)[C@H](O)[C@@H](C)C(=O)C(C)(C)[C@@H](O)CC(=O)O[C@@H]1/C(C)=C/c1csc(C)n1
inactive: T-47D breast 42.3% | BT-549 breast 32.3% | SW-620 colon 33.8% | MCF7 breast 20.4%
active: MDA-MB-435 melanoma -34.8% | HCT-116 colon 9.39% | KM12 colon 5.07%

Cc1ccc(S(=O)(=O)N2CCCC2CO)cc1 (configuration not stated)
inactive: T-47D breast 100% | BT-549 breast 86.6% | MDA-MB-435 melanoma 111% | SW-620 colon 96.8% | MCF7 breast 91.3% | HCT-116 colon 96.8% | KM12 colon 104%

COc1cc(CNS(=O)(=O)c2ccc(C)cc2)ccc1OCc1cn(-c2ccc(F)cc2)nn1
inactive: T-47D breast 53.7% | BT-549 breast 83.6% | MDA-MB-435 melanoma 94.4% | SW-620 colon 98.6% | MCF7 breast 85.9% | HCT-116 colon 83.6% | KM12 colon 97.6%

COc1ccc(C(=S)N2CCN(c3ccccc3Cl)CC2)cc1OC
inactive: T-47D breast 79% | BT-549 breast 90.6% | MDA-MB-435 melanoma 91.7% | SW-620 colon 106% | MCF7 breast 106% | HCT-116 colon 87.1% | KM12 colon 123%

CCCCCOc1ccc(C(=O)/C(Br)=C/C(=O)O)cc1
inactive: T-47D breast 92.6% | BT-549 breast 110% | MDA-MB-435 melanoma 104% | SW-620 colon 111% | MCF7 breast 91.7% | HCT-116 colon 89.2% | KM12 colon 107%

CCOC(=O)CNP(=O)(OC[C@@H](Cc1ccccc1)NC(=O)c1cc2ccccc2s1)Oc1ccccc1 (some centres not stated)
inactive: T-47D breast 55.3% | BT-549 breast 74.6% | SW-620 colon 47.3% | MCF7 breast 51.2% | HCT-116 colon 71.9% | KM12 colon 42.3%
active: MDA-MB-435 melanoma 8.66%

O=C1CNC(c2ccccc2)C(c2ccccc2)N1 (configuration not stated)
inactive: T-47D breast 104% | BT-549 breast 82.8% | MDA-MB-435 melanoma 105% | SW-620 colon 98.5% | MCF7 breast 91.8% | HCT-116 colon 93% | KM12 colon 100%

Cn1ccc2c3c(ccc21)CC3=O
inactive: T-47D breast 105% | BT-549 breast 106% | MDA-MB-435 melanoma 106% | SW-620 colon 108% | MCF7 breast 107% | HCT-116 colon 101% | KM12 colon 112%

COC(=O)c1c2c(c(C)[n+]([O-])c1C)C(=O)C=C(NCc1ccc(Br)cc1)C2=O
active: T-47D breast -42.8% | BT-549 breast -93.5% | MDA-MB-435 melanoma -92.8% | SW-620 colon -17.2% | MCF7 breast -56.9% | HCT-116 colon -17.2% | KM12 colon -11.3%

CNc1nc(S(=O)c2ccc(C#N)cc2)nc2ccccc12 (configuration not stated)
inactive: T-47D breast 62.4% | BT-549 breast 74.6% | MDA-MB-435 melanoma 88% | SW-620 colon 76% | MCF7 breast 72.1% | HCT-116 colon 51.4% | KM12 colon 99%

O=C1Nc2ccccc2/C1=C\c1nc(-c2ccccc2)n2ccccc12
inactive: T-47D breast 43.1% | BT-549 breast 85.5% | MDA-MB-435 melanoma 90.5% | SW-620 colon 103% | MCF7 breast 52.9% | HCT-116 colon 76.3% | KM12 colon 74.3%

CN(CCOc1ccc(C#N)cc1)CCOc1ccc(C#N)cc1
inactive: T-47D breast 79.9% | BT-549 breast 91.3% | MDA-MB-435 melanoma 86.3% | SW-620 colon 57.8% | MCF7 breast 211% | HCT-116 colon 66.2% | KM12 colon 71.4%

Nc1ncnc2c1N=C(c1ccc3c(c1)OCO3)CC(c1ccc([N+](=O)[O-])cc1)N2 (configuration not stated)
inactive: T-47D breast 72.4% | BT-549 breast 96.2% | MDA-MB-435 melanoma 79.8% | SW-620 colon 81.5% | MCF7 breast 63.2% | HCT-116 colon 66.6% | KM12 colon 78.4%

CCOC(=O)c1[nH]c(=O)c2c(C)nc(-c3ccccc3)cc2c1O
inactive: T-47D breast 101% | BT-549 breast 146% | MDA-MB-435 melanoma 109% | SW-620 colon 98.3% | MCF7 breast 92.7% | HCT-116 colon 95% | KM12 colon 110%

COc1ccc2[nH]cc(-c3nc(-c4c[nH]c5ccncc45)cs3)c2c1
inactive: T-47D breast 61.5% | BT-549 breast 74% | KM12 colon 21.1%
active: MDA-MB-435 melanoma -76.3% | MCF7 breast 5.44% | HCT-116 colon -62% | HCC-2998 colon -45.8%

— PubChem BioAssay (NCI)
